Laboratory results from the supplement of paper PMC11732987, “Enantioselective OTUD7B fragment discovery through chemoproteomics screening and high-throughput optimisation” (Communications Chemistry, 2025).

Tests used:
Test in all cases: log2 ratio of Biotin-Ahx-Ub-VS probe labelling (fragment/DMSO); higher = less target engagement (more negative = stronger competition), active = hit call of the paper (q ≤ 0.05, log2 ratio ≤ -1)
Details in all cases: compound concentration: 200 uM; treatment time: 3 h
[1] = molecular target: USP9X (UniProt Q93008)
Chain of USP9X (Q93008 whole entry, the tested form may be a part): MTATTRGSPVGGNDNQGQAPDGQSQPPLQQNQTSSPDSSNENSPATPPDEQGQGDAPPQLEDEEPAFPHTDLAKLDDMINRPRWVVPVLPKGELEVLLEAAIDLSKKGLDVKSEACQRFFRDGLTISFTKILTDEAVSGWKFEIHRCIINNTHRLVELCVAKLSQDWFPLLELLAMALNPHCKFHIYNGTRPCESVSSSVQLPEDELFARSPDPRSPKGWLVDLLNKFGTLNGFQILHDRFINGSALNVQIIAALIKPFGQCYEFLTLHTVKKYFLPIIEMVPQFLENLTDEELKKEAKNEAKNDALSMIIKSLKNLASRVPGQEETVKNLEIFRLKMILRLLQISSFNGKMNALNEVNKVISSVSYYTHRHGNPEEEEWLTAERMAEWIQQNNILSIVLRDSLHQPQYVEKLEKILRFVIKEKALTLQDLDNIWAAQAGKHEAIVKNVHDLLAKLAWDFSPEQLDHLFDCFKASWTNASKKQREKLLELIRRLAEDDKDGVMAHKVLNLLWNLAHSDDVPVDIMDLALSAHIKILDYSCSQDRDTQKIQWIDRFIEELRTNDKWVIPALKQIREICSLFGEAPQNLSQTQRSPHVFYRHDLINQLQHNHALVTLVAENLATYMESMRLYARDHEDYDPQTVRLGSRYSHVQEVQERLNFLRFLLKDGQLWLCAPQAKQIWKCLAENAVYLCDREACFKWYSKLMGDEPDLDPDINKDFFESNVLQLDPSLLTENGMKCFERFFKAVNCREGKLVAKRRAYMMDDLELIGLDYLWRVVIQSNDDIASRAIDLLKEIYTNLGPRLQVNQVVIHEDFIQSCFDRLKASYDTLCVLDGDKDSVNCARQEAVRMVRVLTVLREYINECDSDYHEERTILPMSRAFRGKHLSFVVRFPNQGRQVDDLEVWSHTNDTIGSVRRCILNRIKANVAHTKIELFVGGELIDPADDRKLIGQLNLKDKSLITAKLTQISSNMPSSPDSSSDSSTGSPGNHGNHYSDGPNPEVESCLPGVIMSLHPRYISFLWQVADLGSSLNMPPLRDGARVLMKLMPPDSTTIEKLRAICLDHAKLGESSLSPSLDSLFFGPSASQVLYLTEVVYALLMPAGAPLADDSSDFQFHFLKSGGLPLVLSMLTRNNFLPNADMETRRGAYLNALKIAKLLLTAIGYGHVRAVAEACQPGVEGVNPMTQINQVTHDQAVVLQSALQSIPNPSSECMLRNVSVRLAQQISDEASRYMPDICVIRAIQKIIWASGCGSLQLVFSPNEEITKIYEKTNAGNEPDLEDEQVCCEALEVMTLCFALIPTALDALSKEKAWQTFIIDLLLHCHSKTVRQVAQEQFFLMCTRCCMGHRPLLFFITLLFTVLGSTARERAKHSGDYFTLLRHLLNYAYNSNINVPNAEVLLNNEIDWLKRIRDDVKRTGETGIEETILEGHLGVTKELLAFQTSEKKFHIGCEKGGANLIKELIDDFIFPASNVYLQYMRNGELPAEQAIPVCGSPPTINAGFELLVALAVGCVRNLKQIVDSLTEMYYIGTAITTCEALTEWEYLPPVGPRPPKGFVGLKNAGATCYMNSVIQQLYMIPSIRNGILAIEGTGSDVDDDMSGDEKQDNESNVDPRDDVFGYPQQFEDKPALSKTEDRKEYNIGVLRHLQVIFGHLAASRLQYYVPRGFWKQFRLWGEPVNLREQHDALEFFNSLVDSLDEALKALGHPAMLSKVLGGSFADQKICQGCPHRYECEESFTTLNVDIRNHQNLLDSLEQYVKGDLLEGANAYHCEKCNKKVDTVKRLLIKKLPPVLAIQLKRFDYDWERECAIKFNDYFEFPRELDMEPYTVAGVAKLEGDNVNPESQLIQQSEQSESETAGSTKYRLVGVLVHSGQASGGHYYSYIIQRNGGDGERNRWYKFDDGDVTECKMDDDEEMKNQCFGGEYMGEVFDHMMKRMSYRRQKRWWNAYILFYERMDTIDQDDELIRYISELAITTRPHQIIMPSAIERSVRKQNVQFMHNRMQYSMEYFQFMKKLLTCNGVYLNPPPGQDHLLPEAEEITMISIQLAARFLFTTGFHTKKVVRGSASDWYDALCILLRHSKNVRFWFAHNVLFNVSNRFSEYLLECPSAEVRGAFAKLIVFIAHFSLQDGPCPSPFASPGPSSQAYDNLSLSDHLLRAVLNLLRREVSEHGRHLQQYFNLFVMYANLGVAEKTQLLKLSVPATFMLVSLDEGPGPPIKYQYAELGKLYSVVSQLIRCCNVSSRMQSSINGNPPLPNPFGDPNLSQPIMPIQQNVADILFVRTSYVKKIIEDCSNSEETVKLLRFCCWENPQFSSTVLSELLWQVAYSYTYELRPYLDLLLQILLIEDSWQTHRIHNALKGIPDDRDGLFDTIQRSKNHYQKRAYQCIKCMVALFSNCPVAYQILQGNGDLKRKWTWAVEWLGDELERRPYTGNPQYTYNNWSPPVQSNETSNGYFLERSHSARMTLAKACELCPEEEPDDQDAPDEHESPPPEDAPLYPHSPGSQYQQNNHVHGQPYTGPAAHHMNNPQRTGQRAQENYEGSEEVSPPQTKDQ
In short: (§1)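 Labelled DUBs from HEK293T lysate were NeutrAvidin-enriched, digested with LysC and trypsin, and run by diaPASEF LC-MS/MS. Before that, each 495 µg sample in Tris/CHAPS/IGEPAL buffer with protease inhibitors was treated in triplicate with fragment at 200 µM or vehicle for 3 h, then with Biotin-Ahx-Ub-VS at 0.5 µM final for 1 h. Values are average log2 ratios of fragment over vehicle by unpaired t-test, based on global-median-normalised Spectronaut label-free quantities from proteins with ≥2 unique peptides.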

[2] = molecular target: UniProt O00487
Chain of UniProt O00487 (O00487 whole entry): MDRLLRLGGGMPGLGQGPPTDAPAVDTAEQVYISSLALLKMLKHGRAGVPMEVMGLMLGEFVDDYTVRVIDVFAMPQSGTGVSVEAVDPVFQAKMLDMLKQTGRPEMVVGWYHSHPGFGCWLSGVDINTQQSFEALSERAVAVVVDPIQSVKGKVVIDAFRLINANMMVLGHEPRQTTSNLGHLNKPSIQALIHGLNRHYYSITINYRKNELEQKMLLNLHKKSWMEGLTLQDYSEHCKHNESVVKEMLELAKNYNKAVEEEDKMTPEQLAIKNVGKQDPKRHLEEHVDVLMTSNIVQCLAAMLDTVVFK
In short: as §1

[3] = molecular target: UniProt O00507
In short: as §1

[4] = molecular target: UniProt P51784
Chain of UniProt P51784 (P51784 whole entry): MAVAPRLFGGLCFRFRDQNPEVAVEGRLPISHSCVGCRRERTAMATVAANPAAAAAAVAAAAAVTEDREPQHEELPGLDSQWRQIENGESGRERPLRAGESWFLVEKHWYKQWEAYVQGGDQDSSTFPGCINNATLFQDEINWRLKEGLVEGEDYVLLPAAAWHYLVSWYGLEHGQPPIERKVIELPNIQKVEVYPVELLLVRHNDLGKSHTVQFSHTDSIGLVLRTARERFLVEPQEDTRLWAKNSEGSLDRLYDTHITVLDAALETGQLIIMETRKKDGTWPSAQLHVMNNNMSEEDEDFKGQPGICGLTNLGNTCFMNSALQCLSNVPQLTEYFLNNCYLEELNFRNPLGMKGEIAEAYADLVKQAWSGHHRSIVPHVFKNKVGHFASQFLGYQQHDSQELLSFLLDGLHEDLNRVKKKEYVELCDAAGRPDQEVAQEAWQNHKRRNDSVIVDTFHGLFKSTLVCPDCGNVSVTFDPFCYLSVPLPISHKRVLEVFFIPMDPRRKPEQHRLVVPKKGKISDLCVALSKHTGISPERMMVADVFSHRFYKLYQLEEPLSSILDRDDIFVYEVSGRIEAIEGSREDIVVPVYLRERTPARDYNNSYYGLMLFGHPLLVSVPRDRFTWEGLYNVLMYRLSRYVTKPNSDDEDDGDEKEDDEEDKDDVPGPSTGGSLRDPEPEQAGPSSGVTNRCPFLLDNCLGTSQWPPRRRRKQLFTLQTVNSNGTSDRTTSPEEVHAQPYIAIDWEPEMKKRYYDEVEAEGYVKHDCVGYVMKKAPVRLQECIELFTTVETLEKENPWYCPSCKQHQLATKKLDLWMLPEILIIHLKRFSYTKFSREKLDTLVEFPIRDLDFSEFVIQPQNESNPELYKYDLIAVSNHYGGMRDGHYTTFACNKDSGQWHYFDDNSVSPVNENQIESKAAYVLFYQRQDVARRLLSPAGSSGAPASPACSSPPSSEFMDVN
In short: as §1

[5] = molecular target: T1, UniProt Q5T2D3
T1 sequence (whole entry): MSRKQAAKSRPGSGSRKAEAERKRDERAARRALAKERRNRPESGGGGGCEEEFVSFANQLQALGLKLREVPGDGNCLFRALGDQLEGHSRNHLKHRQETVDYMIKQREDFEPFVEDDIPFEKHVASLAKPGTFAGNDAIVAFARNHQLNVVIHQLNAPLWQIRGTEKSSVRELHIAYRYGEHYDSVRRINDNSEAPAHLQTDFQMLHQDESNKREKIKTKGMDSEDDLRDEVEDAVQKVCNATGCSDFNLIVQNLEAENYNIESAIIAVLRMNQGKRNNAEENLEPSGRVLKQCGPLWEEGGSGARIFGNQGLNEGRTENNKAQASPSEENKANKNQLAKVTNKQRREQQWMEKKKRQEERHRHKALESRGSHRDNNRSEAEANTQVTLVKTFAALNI
In short: as §1

[6] = molecular target: T2, UniProt Q8TE49
T2 sequence (whole entry): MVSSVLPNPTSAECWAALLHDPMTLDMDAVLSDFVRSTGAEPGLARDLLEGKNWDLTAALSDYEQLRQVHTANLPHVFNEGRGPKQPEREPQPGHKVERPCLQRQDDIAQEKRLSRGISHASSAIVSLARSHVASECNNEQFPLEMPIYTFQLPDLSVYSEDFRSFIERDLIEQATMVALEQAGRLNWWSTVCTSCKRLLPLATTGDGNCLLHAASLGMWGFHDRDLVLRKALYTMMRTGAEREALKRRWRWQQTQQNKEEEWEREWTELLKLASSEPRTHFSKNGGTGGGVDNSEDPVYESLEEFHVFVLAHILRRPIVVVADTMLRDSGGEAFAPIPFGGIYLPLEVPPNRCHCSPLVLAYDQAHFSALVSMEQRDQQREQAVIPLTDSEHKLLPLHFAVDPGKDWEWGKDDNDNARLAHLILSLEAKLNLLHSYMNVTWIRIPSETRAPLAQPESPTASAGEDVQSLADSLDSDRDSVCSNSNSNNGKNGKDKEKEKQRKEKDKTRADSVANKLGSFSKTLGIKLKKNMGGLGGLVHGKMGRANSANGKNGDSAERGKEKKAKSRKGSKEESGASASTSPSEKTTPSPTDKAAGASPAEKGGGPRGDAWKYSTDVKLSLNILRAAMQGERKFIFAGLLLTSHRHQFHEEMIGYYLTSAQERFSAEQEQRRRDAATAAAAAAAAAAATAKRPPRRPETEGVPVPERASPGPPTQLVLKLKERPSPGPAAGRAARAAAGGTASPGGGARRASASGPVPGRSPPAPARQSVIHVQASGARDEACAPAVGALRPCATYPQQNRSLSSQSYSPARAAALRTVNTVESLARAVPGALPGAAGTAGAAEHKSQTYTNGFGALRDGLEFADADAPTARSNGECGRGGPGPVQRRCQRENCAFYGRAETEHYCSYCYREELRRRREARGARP
In short: as §1

[7] = molecular target: T3, UniProt Q9P2H5
T3 sequence (whole entry): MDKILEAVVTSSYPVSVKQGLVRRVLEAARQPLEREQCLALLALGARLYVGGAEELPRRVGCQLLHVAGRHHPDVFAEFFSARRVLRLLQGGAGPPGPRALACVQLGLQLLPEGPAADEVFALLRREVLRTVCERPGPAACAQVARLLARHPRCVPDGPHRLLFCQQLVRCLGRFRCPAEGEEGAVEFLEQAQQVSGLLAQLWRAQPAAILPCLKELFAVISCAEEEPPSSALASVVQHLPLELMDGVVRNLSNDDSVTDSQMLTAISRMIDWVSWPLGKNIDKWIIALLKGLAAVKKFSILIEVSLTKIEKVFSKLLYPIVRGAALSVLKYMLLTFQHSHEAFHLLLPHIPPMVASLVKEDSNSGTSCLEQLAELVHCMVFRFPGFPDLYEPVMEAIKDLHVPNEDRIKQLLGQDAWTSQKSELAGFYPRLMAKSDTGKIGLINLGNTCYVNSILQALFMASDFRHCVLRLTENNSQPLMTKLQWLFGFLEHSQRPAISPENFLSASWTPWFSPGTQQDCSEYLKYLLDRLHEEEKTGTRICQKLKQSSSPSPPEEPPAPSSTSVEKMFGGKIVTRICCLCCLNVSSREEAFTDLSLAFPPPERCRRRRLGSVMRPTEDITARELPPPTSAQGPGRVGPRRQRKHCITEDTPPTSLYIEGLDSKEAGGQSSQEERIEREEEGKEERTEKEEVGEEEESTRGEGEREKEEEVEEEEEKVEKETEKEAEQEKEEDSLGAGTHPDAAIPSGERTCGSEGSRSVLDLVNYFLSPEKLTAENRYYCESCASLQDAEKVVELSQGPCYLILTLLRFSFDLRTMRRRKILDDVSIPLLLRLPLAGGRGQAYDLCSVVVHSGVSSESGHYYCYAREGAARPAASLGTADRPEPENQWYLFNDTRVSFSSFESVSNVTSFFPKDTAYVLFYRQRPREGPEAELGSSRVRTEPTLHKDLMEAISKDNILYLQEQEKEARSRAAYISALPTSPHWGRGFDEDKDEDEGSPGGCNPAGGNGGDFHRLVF
In short: as §1

[8] = molecular target: T4, UniProt Q9UGI0
T4 sequence (whole entry): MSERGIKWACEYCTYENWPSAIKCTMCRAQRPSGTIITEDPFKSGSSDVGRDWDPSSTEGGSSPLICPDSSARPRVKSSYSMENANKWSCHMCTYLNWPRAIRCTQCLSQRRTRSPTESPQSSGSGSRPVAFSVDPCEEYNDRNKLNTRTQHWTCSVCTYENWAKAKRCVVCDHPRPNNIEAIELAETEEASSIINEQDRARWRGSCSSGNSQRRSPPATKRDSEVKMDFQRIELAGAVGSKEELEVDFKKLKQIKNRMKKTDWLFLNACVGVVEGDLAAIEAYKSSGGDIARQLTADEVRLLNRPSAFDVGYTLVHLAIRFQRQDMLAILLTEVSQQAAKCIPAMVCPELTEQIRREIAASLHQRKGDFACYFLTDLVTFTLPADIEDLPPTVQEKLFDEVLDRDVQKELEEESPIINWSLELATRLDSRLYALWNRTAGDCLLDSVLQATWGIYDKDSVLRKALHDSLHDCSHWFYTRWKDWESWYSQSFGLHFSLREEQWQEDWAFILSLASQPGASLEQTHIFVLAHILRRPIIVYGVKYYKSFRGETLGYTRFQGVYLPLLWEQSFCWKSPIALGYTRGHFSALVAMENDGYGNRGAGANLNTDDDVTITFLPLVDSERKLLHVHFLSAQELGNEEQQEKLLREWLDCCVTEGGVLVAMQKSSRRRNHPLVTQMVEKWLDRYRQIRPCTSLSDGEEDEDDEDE
In short: as §1

[9] = molecular target: T5, YOD1 (UniProt Q5VVQ6)
T5 sequence (whole entry): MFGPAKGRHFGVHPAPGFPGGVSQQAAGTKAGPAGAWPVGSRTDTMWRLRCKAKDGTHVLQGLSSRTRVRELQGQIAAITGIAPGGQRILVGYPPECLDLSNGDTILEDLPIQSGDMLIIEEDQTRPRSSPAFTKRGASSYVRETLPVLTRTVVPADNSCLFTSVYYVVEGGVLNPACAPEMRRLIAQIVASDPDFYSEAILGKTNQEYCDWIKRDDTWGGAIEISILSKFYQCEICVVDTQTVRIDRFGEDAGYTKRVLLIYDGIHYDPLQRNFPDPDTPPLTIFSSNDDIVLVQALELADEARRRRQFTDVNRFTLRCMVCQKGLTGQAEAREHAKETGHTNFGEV
In short: as §1

Measured: log2 ratio of Biotin-Ahx-Ub-VS probe labelling

CCC1c2ccsc2CCN1C(=O)CCl (centres undefined)
inactive: [1] -0.309 | [2] -0.0357 | [3] -0.266 | [4] -0.306 | [5] -0.0335 | [6] -0.771 | [7] -0.118 | [8] -0.444 | [9] -0.026
